Screens: PubChem, National Center for Advancing Translational Sciences (NCATS)
NPC1 promoter act: NPC1 promoter activation; Huh7 NPC1 promoter luciferase reporter, 24 h; Potency, µM (highest dose often 9.22 µM), usual class: activators; 320,000 tested, 2.4% active; AID 485313; also: nearly all actives have a fitted effect of over 60% in size
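Stably transfected Huh7 (NPC1 promoter→luciferase), 1500 cells/well in Opti-MEM + 10% FBS, 2 h settle, then compound 24 h at 37 °C. Luminescence after 10 min with Amplite reagent.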
SMN2 splice up: enhancers of SMN2 splice variant expression; HEK293 SMN2-luciferase splicing reporter, luminescence, 30-36 h; Potency, µM (top dose mostly 46.1 µM), actives largely listed as activators; 210,000 tested, 2.8% active; AID 1458; also: nearly all actives have a fitted effect of over 55% in size
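HEK293 cells carry an SMN2 minigene-luciferase reporter in which exon 7 inclusion puts luciferase in frame. Cells were seeded at 2000 cells/well, attached for 10-12 hours, then exposed to compounds for 30-36 hours at 37C before ONE-Glo luminescence.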
FLuc counter: counter-screen for miR-21 project: firefly luciferase inhibitors or activators | Potency, µM (titrated, usually from 57.5 µM), most hits filed as inhibitors | purified FLuc, Km substrates, luminescence inhibition | AID 588342 | 360,000 tested, 6.9% active | P08659; also: nearly all actives have a fitted effect of over 55% in size
Target sequence (P08659 whole entry, looked up): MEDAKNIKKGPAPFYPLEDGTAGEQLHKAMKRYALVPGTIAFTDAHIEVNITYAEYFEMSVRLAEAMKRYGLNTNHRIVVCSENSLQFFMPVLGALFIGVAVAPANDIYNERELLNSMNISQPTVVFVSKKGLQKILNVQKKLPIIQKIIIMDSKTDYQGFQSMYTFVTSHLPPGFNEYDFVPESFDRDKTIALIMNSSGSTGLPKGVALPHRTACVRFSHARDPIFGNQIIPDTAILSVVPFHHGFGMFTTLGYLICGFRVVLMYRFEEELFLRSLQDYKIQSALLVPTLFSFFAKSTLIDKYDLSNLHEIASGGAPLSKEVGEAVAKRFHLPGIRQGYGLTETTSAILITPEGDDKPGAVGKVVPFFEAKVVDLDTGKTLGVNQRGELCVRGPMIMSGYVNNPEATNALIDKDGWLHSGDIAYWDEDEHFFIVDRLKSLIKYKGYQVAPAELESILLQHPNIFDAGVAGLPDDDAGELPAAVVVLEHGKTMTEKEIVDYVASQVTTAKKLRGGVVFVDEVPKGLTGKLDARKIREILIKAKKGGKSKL
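Purified P. pyralis luciferase, 10 nM final, with Km-level 10 uM D-luciferin and 10 uM ATP in 50 mM Tris acetate pH 7.5, 10 mM Mg acetate, 0.01% Tween-20, 0.05% BSA; 6-point qHTS titration about 60 µM downward; luminescence read.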
Rab9 prom act: activates the Rab9 promoter | Huh7 Rab9 promoter-luciferase reporter, luminescence, 24 h | Potency, µM (series often up to 9.22 µM), hits mostly activators | 320,000 tested, 2.8% active | AID 485297; also: nearly all actives have a fitted effect of over 60% in size
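Huh7 cells stably carrying a Rab9 promoter-luciferase reporter, 1500 cells per well in OP-MEM I with 10% FBS, treated with compound 24 hours at 37C. Luciferase activity read by luminescence after 10 minutes with Amplite reagent.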
KinaseGlo FLuc: blocks Kinase-Glo luciferase, a counter-screen artifact; Q27757; Kinase-Glo luciferase, ATP luminescence, 8 min; Potency, µM (highest dose often 38.3 µM), hits mostly inhibitors; 200,000 tested, 0.28% active; also: nearly all actives have a fitted effect of over 60% in size
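Recombinant Kinase-Glo luciferase, 10 uM ATP (linear range), luciferin; imidazole pH 7.2 / KCl / MgCl2 / Tween / BSA buffer; 8 min RT; luminescence.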
ELG1 genotoxic: genotoxicity induction in ELG1-luciferase HEK293T cells. HEK293T ELG1-luciferase reporter, luminescence, 16 h. Potency, µM (highest dose often 46 µM), actives largely listed as activators. 330,000 tested, 1.3% active. AID 504466; also: nearly all actives have a fitted effect of over 60% in size
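Step 1: seed 2,000 HEK293T ELG1-luciferase cells per well. Step 2: add compound or DMSO, incubate 16 hr at 37 °C. Step 3: ONE-Glo, 30 min at room temperature, read luminescence.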
Hits are given with their value; 0 = inactive; ? = inconclusive; - = no result shown; [ ] = remark or other dose. The list is not random: actives were taken first. Their share in the collection is about 7.3%. Calls follow the shape of the dose curve; as a rule, active = well fitted curve in the direction sought with a large enough effect; inconclusive = small, poorly fitted or top-dose-only effect, or another doubt; inactive = no such curve, though single readings can be large; an effect the other way counts as inactive or inconclusive.

SMILES	NPC1 promoter act	SMN2 splice up	FLuc counter	Rab9 prom act	KinaseGlo FLuc	ELG1 genotoxic
CCCc1cc(C(=O)NC2CCCC2)no1	?	13µM	?	?	0	10µM
CN(C)S(=O)(=O)c1ccc(NC(=O)c2cc3ccccc3o2)cc1	?	0	15.1µM	?	0	0
COc1ccccc1NC(=O)c1ccc(Br)o1	0	0	0	0	0	?
Cc1cc(NC(=O)c2ccco2)ccc1NC(=O)Cc1cccs1	0	0	15.1µM	0	0	0
O=S(=O)(NCC(c1ccco1)S(=O)(=O)c1ccccc1)c1ccccc1 (stereo not drawn)	-	-	0	-	-	-
Nc1nc2ccc(Oc3ccccc3)cc2s1	2.8µM	?	8.5µM	4µM	0	8.2µM
O=C(Nc1nc2ccc(S(=O)(=O)N3CCCC3)cc2s1)c1ccco1	0	0	?	0	0	0
CC(=O)Nc1nc(-c2ccc3c(c2)CCN3S(C)(=O)=O)cs1	?	10µM	21µM	2.5µM	0	?
CC(NC(=O)CCc1nnc(-c2ccc(-c3ccccc3)cc2)o1)c1nccs1 (stereo not drawn)	0	10µM	17µM	0	0	0
NC(=O)c1nc(Nc2ccccc2)sc1NC(=O)c1c(F)cccc1F	-	-	0	-	-	-
N/C(=N\OC(=O)CCC1CCCC1)c1ccc(Cl)cc1	0	-	21µM	0	-	?
Nc1nc2ccc(O)cc2s1	0	0	0	0	0	0
C[C@H](CCC(=O)NCCS(=O)(=O)O)C1CC[C@H]2C3CC[C@@H]4C[C@H](O)CC[C@]4(C)C3C[C@H](O)[C@]12C (stereo partly drawn)	-	0	-	-	-	-
CCOc1ccc(NCc2cccn2-c2nnc(N3CCC(C(=O)NCCc4ccc(OCC)c(OCC)c4)CC3)s2)cc1	-	0	0	-	-	-
Cc1ccc2nc(NC(=S)NC(=O)c3ccco3)sc2c1	1.4µM	11µM	0.48µM	3.5µM	0	?
CC(=O)c1ccc(NC(=O)/C=C/c2ccc(C)o2)cc1	-	13µM	7.6µM	-	-	-
CCC1(c2ccc(F)cc2)NC(=O)N(CC(=O)Nc2ccc3c(c2)OCCO3)C1=O (stereo not drawn)	-	-	-	-	-	0
COc1ccc2nc(SCC(=O)Nc3ccc4c(c3)OCCO4)[nH]c2c1	0	0	13µM	0	0	?
CCc1ccc(-c2nc(C(N)=O)c3[nH]c(=O)n(-c4ccccc4OC)c3n2)cc1	0	0	0	0	0	?
Cc1ccc(SSc2cc(C)ccc2N)c(N)c1	1.1µM	-	4.8µM	0.79µM	-	0
C/C(Cn1nc([N+](=O)[O-])cc1C)=N\NC(=O)COc1ccccc1[N+](=O)[O-]	0	0	0	0	0	0
Cc1nnc(C)n1/N=C/c1c(O)ccc2ccccc12	0	-	0	0[1.84 µM]	-	0
OCCNc1nc(Nc2ccccc2)nc2ccccc12	0	0	?	0	0	0
CCNC(=O)NC(=O)C(C)Sc1nnc(COc2ccccc2Cl)o1 (stereo not drawn)	0	0	0	0	0	0
CC1CCN(Cc2nc(-c3ccccc3)no2)CC1	2.8µM	-	12µM	2.8µM	-	5.2µM
SMILES	NPC1 promoter act	SMN2 splice up	FLuc counter	Rab9 prom act	KinaseGlo FLuc	ELG1 genotoxic
O=C(CSCc1ccccc1Cl)NN=C1CCCCCC1	0	0	?	0	0	0
Cc1scc(C(=O)N/N=C/c2ccsc2)c1C	?	18µM	2.1µM	2.8µM	0	10µM
COC1=C/C(=C/c2c(N)n3c(nc2=O)sc2cc(S(C)(=O)=O)ccc23)C=CC1=O	0	-	9.53µM	0	-	0
COc1ccc(-c2cc(C(=O)NNC(=O)c3csc(N4CCOCC4)n3)c3ccccc3n2)cc1OC	0	-	9.5µM	0	-	0
CC(C)(C)c1ccc(-c2nnc(SCC(=O)O)n2N)cc1	0	0	10.7µM	0	0	0
CC(=O)NCc1ccc(-c2nc3ccccc3s2)cc1	2.24µM	14.1µM	3.01µM	0.631µM	0	?
COC(=O)c1cccc(COC(=O)c2ccc(N(C)C)cc2)c1	0	?	?	?	0	0
CN(C)c1ccc(NC(=O)c2ccc([N+](=O)[O-])cc2Cl)cc1	2.5µM	10µM	4.3µM	3.2µM	0	?
CC(C)CN1C(=O)c2ccc(C(=O)Nc3ccncc3)cc2C1=O	0	0	0	0	0	0
COCCN(C(=O)c1ccccc1F)c1nc(-c2ccc(OC)cc2)cs1	?	-	?	0	-	0
Cc1csc2c(N3CCN(C(=S)Nc4ccc(F)cc4F)CC3)ncnc12	0	-	24µM	0	-	0
CCNC(=O)c1ccc(C23CC4CC(CC(C4)C2)C3)o1	0	0	13µM	0	0	0
Cc1cc(C(=O)CSc2ccc3c(c2)OCCO3)c(C)n1C1CC1	?	?	11µM	2.8µM	0	?
CCCc1ccc(C(=O)NNc2cccc(C)c2)cc1	0	-	21.3µM	0	-	?
CCn1cc(C(=O)O)c(=O)c2cc(F)c(N3CCN(C(=O)Nc4ccccc4)CC3)cc21	0	17.8µM	0	0	0	0
C/C(N)=C(/C#N)C(=O)CSc1ccc2c(c1)OCCO2	3.2µM	13µM	12µM	2.8µM	0	?
